Test results from PubChem BioAssay.
Entries with a potency or affinity are not part of this list. Inconclusive results are not listed. Activity calls are given as the source filed them. Unless noted, no rule for the calls is given here.

How the values were obtained:
[1] = cytotoxicity in PAX8-dependent RMG-1 cells, dose response, cell-based, cherry-pick (AID 687029;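 active = signal drop whose fitted half-maximal concentration is at most twice the top valid dose, in every test run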;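 also: cells exposed to compound for 96 hours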)
[2] = cytotoxicity in IOSE-T80 ovarian epithelial cells, dose response, selectivity assay for PAX8 inhibitor project, cell-based, cherry-pick (AID 687032;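 active = fitted half-maximal concentration for viability loss no higher than twice the top valid dose, in every repeat run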;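 also: cells exposed to compound for 96 h before reading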)
[3] = inhibitors of CMV-promoter luciferase reporter, dose response, counter-screen for Pax8 inhibitor project, cell-based, HEK293, luminescence, dry powder (AID 743020;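 active = signal-lowering compounds whose fitted half-maximal concentration is at or below twice the top tested dose in every run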;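 also: HEK293 cells stably expressing the CMV luciferase reporter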)
[4] = non-specific cell cytotoxicity, dose response, cytotoxicity control for PAX8 inhibitor project, plate reader, dry powder samples (AID 743021)
[5] = IOSE-T80 ovarian epithelial cell cytotoxicity, dose response, cytotoxicity control for PAX8 inhibitor project, plate reader, dry powder samples (AID 743045);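 also: more negative values mean more cell killing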
[6] = A2780 ovarian cancer cell cytotoxicity, dose response, cytotoxicity control, plate reader, dry powder samples (AID 743046)
[7] = cytotoxicity in OVCAR8 ovarian cancer cells, dose response, PAX8 project, cell-based, plate reader, dry powder samples (AID 743197)

Measured: outcome

Cc1ccc(S(=O)(=O)N(C)C[C@H]2OCCCC[C@H](C)Oc3ccc(NS(=O)(=O)c4ccc(F)cc4)cc3C(=O)N([C@H](C)CO)C[C@@H]2C)cc1
inactive: [1] | [2] | [3] | [4] | [5] | [6]

Cc1ccc(S(=O)(=O)Nc2ccc3c(c2)C(=O)N([C@@H](C)CO)C[C@H](C)[C@@H](CN(C)Cc2ccc(C(F)(F)F)cc2)OCCCC[C@H](C)O3)cc1
inactive: [1] | [2] | [3] | [4] | [5]

C[C@@H]1CCCCO[C@@H](CN(C)Cc2ccc3c(c2)OCO3)[C@@H](C)CN([C@@H](C)CO)C(=O)c2cc(NC(=O)Nc3ccc(C(F)(F)F)cc3)ccc2O1
inactive: [1] | [2] | [3] | [4] | [5] | [6]

C[C@H](CO)N1C[C@H](C)[C@@H](CN(C)Cc2ccc(-c3ccccc3)cc2)Oc2ccc(NS(=O)(=O)c3ccc(F)cc3)cc2CC1=O
inactive: [1] | [2] | [3] | [4] | [5] | [6]

C[C@H]1CCCCO[C@@H](CN(C)Cc2ccc(C(F)(F)F)cc2)[C@@H](C)CN([C@@H](C)CO)C(=O)c2cc(NS(=O)(=O)c3ccc(F)cc3)ccc2O1
inactive: [1] | [2] | [3] | [4] | [5] | [6]

COc1ccc(S(=O)(=O)Nc2ccc3c(c2)C(=O)N([C@H](C)CO)C[C@@H](C)[C@@H](CN(C)Cc2ccc(C(F)(F)F)cc2)OCCCC[C@@H](C)O3)cc1
inactive: [1] | [2] | [3] | [4] | [5]

O=C(c1ccccc1F)N1CC(=O)N2[C@@H](CO)[C@@H](c3ccc(C#Cc4ccc(F)cc4)cc3)[C@@H]2C1
inactive: [1] | [2] | [3] | [4] | [5] | [6]

C[C@@H]1CCCCO[C@H](CN(C)Cc2ccc(C(F)(F)F)cc2)[C@@H](C)CN([C@@H](C)CO)C(=O)c2cc(NS(=O)(=O)c3ccc(F)cc3)ccc2O1
inactive: [1] | [2] | [3] | [4] | [5]

C[C@@H]1CCCCO[C@@H](CN(C)Cc2ccc(C(F)(F)F)cc2)[C@H](C)CN([C@@H](C)CO)C(=O)c2cc(NC(=O)Cc3ccccc3)ccc2O1
inactive: [1] | [2] | [3] | [4] | [5] | [6]

OC[C@@H]1[C@H](c2ccc(-c3ccc(F)cc3)cc2)[C@@H]2CN(CCC(F)(F)F)CCCCN12
inactive: [1] | [2] | [3] | [4] | [5] | [6]

C[C@@H]1CN([C@H](C)CO)C(=O)c2c(c3ccccc3n2C)-c2ccccc2CO[C@H]1CN(C)S(=O)(=O)c1ccc(C(F)(F)F)cc1
inactive: [1] | [2] | [3] | [4] | [5]

C[C@@H]1CCCCO[C@@H](CN(C)Cc2ccc(C(F)(F)F)cc2)[C@H](C)CN([C@H](C)CO)C(=O)c2cc(NS(=O)(=O)c3ccc(F)cc3)ccc2O1
inactive: [1] | [2] | [3] | [4] | [5]

CCc1ccc(/C=C2\SC(=S)N(CCCC(=O)N(CCO)c3ccccc3)C2=O)cc1
inactive: [1] | [2] | [3] | [4] | [5] | [6]

C[C@@H]1CN([C@@H](C)CO)C(=O)c2cc(NS(=O)(=O)c3ccc(F)cc3)ccc2O[C@@H](C)CCCCO[C@@H]1CN(C)Cc1ccc(C(F)(F)F)cc1
inactive: [1] | [2] | [3] | [4] | [5]

CCCC#Cc1ccc([C@H]2[C@@H](CO)N3CCCCN(S(=O)(=O)Cc4ccccc4)C[C@H]23)cc1
inactive: [1] | [2] | [3] | [4] | [5] | [6]

COc1cccc(-c2ccc3c(c2)[C@@H]2[C@@H](CCN2S(=O)(=O)c2ccccc2OC)[C@H](CO)N3C)c1
inactive: [1] | [2] | [3] | [4] | [5] | [6]

C[C@@H]1CN([C@H](C)CO)C(=O)c2cc(NS(=O)(=O)c3ccc(Cl)cc3)ccc2O[C@@H](C)CCCCO[C@H]1CN(C)Cc1ccc2c(c1)OCO2
inactive: [1] | [2] | [3] | [4] | [5] | [6]

C[C@@H]1CN([C@@H](C)CO)C(=O)Cc2cc(NS(=O)(=O)c3ccc(F)cc3)ccc2O[C@H]1CN(C)Cc1ccc(Cl)c(Cl)c1
inactive: [1] | [2] | [3] | [4] | [5]

C[C@@H]1CN([C@@H](C)CO)C(=O)c2cc(NC(=O)Nc3ccc(C(F)(F)F)cc3)ccc2O[C@@H](C)CCCCO[C@H]1CN(C)Cc1ccc2c(c1)OCO2
inactive: [1] | [2] | [3] | [4] | [5] | [6]

C[C@@H]1CCCCO[C@@H](CN(C)Cc2ccccc2)[C@H](C)CN([C@@H](C)CO)C(=O)c2cc(NC(=O)Nc3ccc(C(F)(F)F)cc3)ccc2O1
inactive: [1] | [2] | [3] | [4] | [5]

C[C@@H]1CCCCO[C@H](CN(C)Cc2ccc(Cl)c(Cl)c2)[C@@H](C)CN([C@@H](C)CO)C(=O)c2cc(NC(=O)Nc3ccc(F)cc3)ccc2O1
inactive: [1] | [2] | [3] | [4] | [5]

COc1cccc(-c2ccc3c(c2)[C@H]2[C@H](CCN2S(=O)(=O)c2ccccc2OC)[C@@H](CO)N3C)c1
inactive: [1] | [2] | [3] | [4] | [5] | [6]

C[C@@H]1CCCCO[C@H](CN(C)Cc2ccc(Cl)c(Cl)c2)[C@@H](C)CN([C@@H](C)CO)C(=O)c2cc(NC(=O)Cc3ccccc3)ccc2O1
inactive: [1] | [2] | [3] | [4] | [5] | [6]

COc1ccc(S(=O)(=O)Nc2ccc3c(c2)C(=O)N([C@H](C)CO)C[C@@H](C)[C@H](CN(C)S(=O)(=O)c2ccc(Cl)cc2)OCCCC[C@H](C)O3)cc1
inactive: [1] | [2] | [3] | [4] | [5] | [6]

C[C@@H]1CCCCO[C@@H](CN(C)Cc2ccc(C(F)(F)F)cc2)[C@H](C)CN([C@@H](C)CO)C(=O)c2cc(NC(=O)NC3CCCCC3)ccc2O1
inactive: [1] | [2] | [3] | [4] | [5] | [6]

C[C@@H]1CN([C@H](C)CO)C(=O)c2cc(NC(=O)Nc3ccc4c(c3)OCO4)ccc2O[C@@H](C)CCCCO[C@H]1CN(C)Cc1ccc(C(F)(F)F)cc1
inactive: [1] | [2] | [3] | [4] | [5]

COc1ccc(-c2ccc3c(c2)[C@@H]2[C@@H](CCN2C(=O)C2CCCCC2)[C@H](CO)N3C)cc1
inactive: [1] | [2] | [3] | [4] | [5]

Cc1noc(C)c1S(=O)(=O)Nc1ccc2c(c1)C(=O)N([C@H](C)CO)C[C@@H](C)[C@@H](CN(C)Cc1ccc(C(F)(F)F)cc1)OCCCC[C@H](C)O2
inactive: [1] | [2] | [3] | [4] | [5] | [6]

O=C1CN(S(=O)(=O)Cc2ccccc2)C[C@@H]2[C@@H](c3ccc(C#CCC4CCCC4)cc3)[C@@H](CO)N12
inactive: [1] | [2] | [3] | [4] | [5]

C[C@@H]1CN([C@@H](C)CO)C(=O)Cc2cc(NS(=O)(=O)c3ccc(F)cc3)ccc2O[C@H]1CN(C)Cc1ccc(C(F)(F)F)cc1
inactive: [1] | [2] | [3] | [4] | [5] | [6]

O=C(Nc1cccc(F)c1)N1CCCCN2[C@@H](CO)[C@@H](c3ccc(-c4ccccc4F)cc3)[C@@H]2C1
inactive: [1] | [2] | [3] | [4] | [5] | [6] | [7]

C[C@H]1CCCCO[C@@H](CN(C)Cc2ccccc2)[C@@H](C)CN([C@@H](C)CO)C(=O)c2cc(NC(=O)Nc3ccc(C(F)(F)F)cc3)ccc2O1
inactive: [1] | [2] | [3] | [4] | [5] | [6]

COc1ccccc1S(=O)(=O)N(C)C[C@H]1Oc2cc(C#CCC3CCCC3)ccc2S(=O)(=O)N([C@@H](C)CO)C[C@@H]1C
inactive: [1] | [2] | [3] | [4] | [5] | [7]

Cc1ccccc1S(=O)(=O)N1C[C@@H]2N[C@H](C1)C2c1ccc(-c2cccc(C#N)c2)cc1 (some centres undefined)
inactive: [1] | [2] | [3] | [4] | [6]

C[C@@H]1CCCCO[C@H](CN(C)Cc2ccc(C(F)(F)F)cc2)[C@H](C)CN([C@H](C)CO)C(=O)c2cc(NC(=O)Cc3ccccc3)ccc2O1
inactive: [1] | [2] | [3] | [4] | [5] | [6]

Cc1cccc(S(=O)(=O)N2CCCCN3[C@H](CO)[C@H](c4ccc(C#C[C@H](C)O)cc4)[C@H]3C2)c1
inactive: [1] | [2] | [3] | [4] | [5] | [6]

C[C@H](CO)N1C[C@H](C)[C@H](CN(C)S(=O)(=O)c2ccc(Cl)cc2)OCc2ccccc2-c2c(n(C)c3ccccc23)C1=O
inactive: [1] | [2] | [3] | [4] | [5] | [6]

CCCC#Cc1ccc([C@@H]2[C@H](CO)N3CCCCN(S(=O)(=O)Cc4ccccc4)C[C@@H]23)cc1
inactive: [1] | [2] | [3] | [4] | [5] | [6] | [7]

O=C(C[C@H]1C[C@@H]2c3cc(NC(=O)Nc4ccc(C(F)(F)F)cc4)ccc3O[C@@H]2[C@@H](CO)O1)NCc1ccc(Cl)cc1
inactive: [1] | [2] | [3] | [4] | [5] | [6] | [7]

O=C(Nc1ccc(C(F)(F)F)cc1)N1C[C@@H]2N[C@H](C1)C2c1ccc(/C=C/c2ccccc2)cc1 (some centres undefined)
inactive: [1] | [2] | [3] | [4] | [5] | [7]

C[C@@H]1CN([C@@H](C)CO)C(=O)Cc2cc(NC(=O)CCC(F)(F)F)ccc2O[C@H]1CN(C)Cc1ccc(Oc2ccccc2)cc1
inactive: [1] | [2] | [3] | [4] | [5] | [6] | [7]

C[C@H]1CCCCO[C@H](CN(C)C(=O)Nc2ccc(C(F)(F)F)cc2)[C@@H](C)CN([C@@H](C)CO)C(=O)c2cc(NC(=O)CCC(F)(F)F)ccc2O1
inactive: [1] | [2] | [3] | [4] | [5] | [6] | [7]
